Where “and” joins values, the source holds several entries; their conditions need not be identical. Equal entries are not always repeated. About 2,000 (36%) of roughly 5,500 compounds were called active. Roughly 18% stayed inconclusive and do not appear here. Rule as the data show it: active = normalized growth mostly below about 0.91 (no sharp cut-off); inconclusive = no clear call, values can overlap the other calls; inactive = mostly above about 0.92. This is one part of the list.
Experiment: chemical genetic growth profiling, strain panel (AID 1159580);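 also: tested at 20 µM; growth read once vehicle control cultures reached saturation at 30 °C; 1 = growth at the plate median or of vehicle wells; lower values mean less growth of the strain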
Settings: S. cerevisiae deletion strains, growth OD

Measured: normalized growth

C=C[C@@]1(C)CC(=O)[C@@]2(O)[C@](C)(O1)[C@@H](OC(C)=O)[C@@H](O)C1C(C)(C)CC[C@H](O)[C@@]12C (stereo partly specified)
inactive: locus YAL013W, strain DEP1, stronger effect = lower value 0.984 | locus YAL021C, strain ccr4, stronger effect = lower value 0.951 | locus YAL026C, strain drs2, stronger effect = lower value 0.978 | locus YAL030W, strain snc1, stronger effect = lower value 0.973 | locus YBL061C, strain skt5, stronger effect = lower value 0.984 | locus YBR009C, strain hhf1, stronger effect = lower value 1 | locus YBR021W, strain FUR4, stronger effect = lower value 1.01 | locus YBR023C, strain chs3, stronger effect = lower value 0.978 | locus YBR171W, strain sec66, stronger effect = lower value 0.992 | locus YBR229C, strain ROT2, stronger effect = lower value 0.947 | locus YBR231C, strain swc5, stronger effect = lower value 1.01 | locus YBR279W, strain paf1, stronger effect = lower value 0.974 | locus YCL011C, strain gbp2, stronger effect = lower value 0.954 | locus YCL016C, strain dcc1, stronger effect = lower value 0.956 | locus YCL029C, strain bik1, stronger effect = lower value 0.977 | locus YCL069W, strain vba3, stronger effect = lower value 0.983 | locus YCR088W, strain abp1, stronger effect = lower value 0.996 | locus YDL005C, strain med2, stronger effect = lower value 0.983 | locus YDL035C, strain GPR1, stronger effect = lower value 0.96 | locus YDL040C, strain nat1, stronger effect = lower value 0.986 | locus YDL074C, strain BRE1, stronger effect = lower value 0.999 | locus YDL101C, strain DUN1, stronger effect = lower value 0.988 | locus YDL134C, strain PPH21, stronger effect = lower value 0.981 | locus YDL185W, strain tfp1, stronger effect = lower value 0.986 | locus YDL192W, strain arf1, stronger effect = lower value 0.976 | locus YDR001C, strain nth1, stronger effect = lower value 0.976 | locus YDR069C, strain doa4, stronger effect = lower value 0.975 | locus YDR101C, strain arx1, stronger effect = lower value 0.986 | locus YDR137W, strain rgp1, stronger effect = lower value 0.989 | locus YDR150W, strain NUM1, stronger effect = lower value 0.972 | locus YDR159W, strain sac3, stronger effect = lower value 1.02 | locus YDR162C, strain NBP2, stronger effect = lower value 0.969 | locus YDR195W, strain ref2 1.02 | locus YDR297W, strain sur2, stronger effect = lower value 0.977 | locus YDR318W, strain mcm21, stronger effect = lower value 0.986 | locus YDR334W, strain swr1, stronger effect = lower value 0.972 | locus YDR335W, strain msn5, stronger effect = lower value 0.988 | locus YDR388W, stronger effect = lower value 0.988 | locus YDR392W, strain spt3, stronger effect = lower value 0.905 | locus YDR502C, strain sam2, stronger effect = lower value 0.965 | locus YEL003W, strain gim4, stronger effect = lower value 0.994 | locus YEL037C, strain rad23, stronger effect = lower value 0.997 | locus YEL061C, strain CIN8 (second series), stronger effect = lower value 0.992 | locus YEL061C, strain CIN8, stronger effect = lower value 0.983 | locus YER015W, strain faa2, stronger effect = lower value 0.993 | locus YER016W, strain bim1, stronger effect = lower value 0.963 | locus YER110C, stronger effect = lower value 0.976 | locus YER111C, strain swi4, stronger effect = lower value 1.01 | locus YER155C, strain BEM2 (second series), stronger effect = lower value 0.999 | locus YER155C, strain BEM2, stronger effect = lower value 1.01 | locus YER167W, strain BCK2, stronger effect = lower value 0.964 | locus YFR010W, strain ubp6, stronger effect = lower value 0.998 | locus YGL078C, strain dbp3, stronger effect = lower value 0.985 | locus YGL086W, strain mad1, stronger effect = lower value 0.984 | locus YGL167C, strain pmr1, stronger effect = lower value 0.99 | locus YGL173C, strain kem1, stronger effect = lower value 0.987 | locus YGL227W, strain vid30, stronger effect = lower value 0.985 | locus YGL240W, strain doc1, stronger effect = lower value 0.98 | locus YGL248W, strain PDE1, stronger effect = lower value 0.982 | locus YGL253W, strain hxk2, stronger effect = lower value 0.948 | locus YGR078C, strain PAC10, stronger effect = lower value 1.01 | locus YGR135W, strain pre9, stronger effect = lower value 0.985 | locus YGR229C, strain SMI1, stronger effect = lower value 0.998 | locus YGR252W, strain gcn5, stronger effect = lower value 1 | locus YHR013C, strain ard1, stronger effect = lower value 0.948 | locus YHR027C, strain rpn1, stronger effect = lower value 0.982 | locus YHR030C, strain SLT2, stronger effect = lower value 0.987 and 0.975 | locus YHR079C, strain IRE1 (second series), stronger effect = lower value 0.994 | locus YHR079C, strain IRE1, stronger effect = lower value 0.978 | locus YHR094C, strain hxt1, stronger effect = lower value 0.987 | locus YHR129C, strain ARP1, stronger effect = lower value 0.996 | locus YHR142W, strain chs7, stronger effect = lower value 0.955 | locus YHR200W, strain rpn10, stronger effect = lower value 0.989 | locus YIL066C, strain RNR3, stronger effect = lower value 0.979 | locus YIL073C, strain SPO22, stronger effect = lower value 0.945 | locus YIL125W, strain kgd1, stronger effect = lower value 0.983 | locus YIR030C, strain dcg1, stronger effect = lower value 0.979 | locus YJL092W, strain hpr5, stronger effect = lower value 0.974 | locus YJL095W, strain BCK1 (second series), stronger effect = lower value 0.978 | locus YJL095W, strain BCK1, stronger effect = lower value 1 and 0.973 | locus YJL115W, strain asf1, stronger effect = lower value 0.964 | locus YJL129C, strain trk1, stronger effect = lower value 0.954 | locus YJL134W, strain LCB3, stronger effect = lower value 0.984 | locus YJL154C, strain vps35, stronger effect = lower value 0.982 | locus YJL164C, strain tpk1, stronger effect = lower value 0.995 | locus YJL166W, strain qcr8, stronger effect = lower value 0.992 | locus YJL168C, strain set2, stronger effect = lower value 0.992 | locus YJL187C, strain SWE1 (second series), stronger effect = lower value 0.991 | locus YJL187C, strain SWE1, stronger effect = lower value 0.984 | locus YJR043C, strain POL32, stronger effect = lower value 1.01 | locus YJR066W, strain TOR1, stronger effect = lower value 0.927

From PubChem BioAssay AID1159580 (chemical genetic matrix, 2015)
